# Experiments:
# Assay in all cases: DAPPL (digital affinity profiling via proximity ligation, sequencing); 10 mM Tris-HCl pH 7.5, 50 mM NaCl, 1 mM DTT, 4% glycerol, room temperature, 30 min; GST-TFs on glutathione beads, 16-mer random dsDNA library, 0.1% formaldehyde crosslink after washing; high values mean tight binding
# Conditions in all cases: protein: recombinant; tags: N-terminal GST; dsDNA, one strand shown
# FLI1 = biological target: T1, FLI1 (Homo sapiens, UniProt Q01543 1-452)
# T1 sequence: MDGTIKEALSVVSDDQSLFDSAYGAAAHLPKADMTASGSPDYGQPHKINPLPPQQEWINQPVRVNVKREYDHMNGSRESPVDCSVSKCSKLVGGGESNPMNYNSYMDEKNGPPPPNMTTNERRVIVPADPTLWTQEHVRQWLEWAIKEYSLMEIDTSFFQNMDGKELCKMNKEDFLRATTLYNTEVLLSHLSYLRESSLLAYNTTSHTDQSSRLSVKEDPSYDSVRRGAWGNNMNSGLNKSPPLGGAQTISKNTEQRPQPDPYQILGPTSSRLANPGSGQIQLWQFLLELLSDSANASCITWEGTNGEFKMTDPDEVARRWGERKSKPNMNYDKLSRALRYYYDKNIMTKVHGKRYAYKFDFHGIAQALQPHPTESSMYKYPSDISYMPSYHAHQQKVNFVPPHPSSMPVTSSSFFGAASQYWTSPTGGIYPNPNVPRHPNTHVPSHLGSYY
# Method in brief: (§1)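 After expression in yeast as GST fusions, human transcription factors were bound to glutathione beads, DNA-barcoded and mixed with a tag-only sample. The pools were incubated with 200 nmole of a 16-mer random double-stranded DNA library in Tris/NaCl/DTT/glycerol buffer (30 min, room temperature), washed and crosslinked with 0.1% formaldehyde. Proximity ligation with BsaI/T4 ligase ran for 1 h at 37 °C, before PCR amplification and sequencing on an Illumina NextSeq500. Binding signal is a hexamer's read frequency for a factor divided by its frequency for the tag-only sample.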
# ELK1 = biological target: T2, ELK1 (Homo sapiens, UniProt P19419 1-428)
# T2 sequence: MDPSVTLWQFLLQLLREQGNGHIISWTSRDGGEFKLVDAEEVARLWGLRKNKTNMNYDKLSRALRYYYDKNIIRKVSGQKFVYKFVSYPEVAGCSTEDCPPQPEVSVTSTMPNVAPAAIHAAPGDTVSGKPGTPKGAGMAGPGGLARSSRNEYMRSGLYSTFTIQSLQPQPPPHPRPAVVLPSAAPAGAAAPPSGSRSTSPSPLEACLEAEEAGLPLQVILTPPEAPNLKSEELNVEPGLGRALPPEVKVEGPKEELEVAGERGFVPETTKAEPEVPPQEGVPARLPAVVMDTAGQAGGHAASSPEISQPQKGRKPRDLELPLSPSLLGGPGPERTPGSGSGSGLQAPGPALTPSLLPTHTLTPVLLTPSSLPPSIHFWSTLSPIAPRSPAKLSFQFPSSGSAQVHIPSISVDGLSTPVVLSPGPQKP
# Method in brief: as §1
# GABPA = biological target: T3, GABPA (Homo sapiens, UniProt Q06546 1-454)
# T3 sequence: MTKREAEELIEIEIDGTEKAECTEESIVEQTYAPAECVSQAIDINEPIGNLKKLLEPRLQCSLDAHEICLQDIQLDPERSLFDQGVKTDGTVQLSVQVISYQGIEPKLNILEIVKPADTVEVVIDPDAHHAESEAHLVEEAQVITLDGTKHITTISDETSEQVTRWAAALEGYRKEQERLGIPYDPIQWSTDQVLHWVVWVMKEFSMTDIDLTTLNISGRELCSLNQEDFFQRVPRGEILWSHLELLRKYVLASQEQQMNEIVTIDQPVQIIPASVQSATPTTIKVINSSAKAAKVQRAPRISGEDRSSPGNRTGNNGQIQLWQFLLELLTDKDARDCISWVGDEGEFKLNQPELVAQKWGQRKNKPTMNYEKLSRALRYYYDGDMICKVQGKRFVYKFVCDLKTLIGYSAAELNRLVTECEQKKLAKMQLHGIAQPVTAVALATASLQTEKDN
# Method in brief: as §1
# ERG = biological target: T4, ERG (Homo sapiens, UniProt P11308 1-479)
# T4 sequence: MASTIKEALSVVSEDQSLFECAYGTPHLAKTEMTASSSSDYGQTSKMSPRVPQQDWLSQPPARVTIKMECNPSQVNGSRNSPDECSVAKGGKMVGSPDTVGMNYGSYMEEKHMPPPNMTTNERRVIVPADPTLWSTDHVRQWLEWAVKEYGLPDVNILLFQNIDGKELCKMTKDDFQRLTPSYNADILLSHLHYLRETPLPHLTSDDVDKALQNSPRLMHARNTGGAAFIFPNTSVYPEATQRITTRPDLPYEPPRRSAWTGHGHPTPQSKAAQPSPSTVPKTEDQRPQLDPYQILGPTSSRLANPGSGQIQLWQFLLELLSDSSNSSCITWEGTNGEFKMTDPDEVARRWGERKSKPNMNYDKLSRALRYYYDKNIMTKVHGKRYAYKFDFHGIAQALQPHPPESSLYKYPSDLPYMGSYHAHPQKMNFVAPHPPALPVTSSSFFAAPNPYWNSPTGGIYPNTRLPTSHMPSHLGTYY
# Method in brief: as §1
# ELF1 = ELF1 (Homo sapiens, UniProt P32519 1-619)
# Method in brief: as §1
# EHF = biological target: T5, EHF (Homo sapiens, UniProt Q9NZC4 1-300)
# T5 sequence: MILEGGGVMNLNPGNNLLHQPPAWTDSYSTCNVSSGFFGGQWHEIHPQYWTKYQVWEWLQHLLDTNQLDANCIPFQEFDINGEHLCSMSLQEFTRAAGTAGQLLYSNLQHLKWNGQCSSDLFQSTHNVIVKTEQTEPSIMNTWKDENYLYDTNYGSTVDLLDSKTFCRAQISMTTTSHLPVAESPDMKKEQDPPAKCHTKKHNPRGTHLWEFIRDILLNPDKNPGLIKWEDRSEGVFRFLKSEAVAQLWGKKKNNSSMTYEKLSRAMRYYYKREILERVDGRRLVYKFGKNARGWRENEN
# Method in brief: as §1
# SPI1 = SPI1 (Homo sapiens, UniProt P17947 1-270)
# Method in brief: as §1
# SPIB = SPIB (Homo sapiens, UniProt Q01892 1-262)
# Method in brief: as §1
# ELK3 = biological target: T6, ELK3 (Homo sapiens, UniProt P41970 1-407)
# T6 sequence: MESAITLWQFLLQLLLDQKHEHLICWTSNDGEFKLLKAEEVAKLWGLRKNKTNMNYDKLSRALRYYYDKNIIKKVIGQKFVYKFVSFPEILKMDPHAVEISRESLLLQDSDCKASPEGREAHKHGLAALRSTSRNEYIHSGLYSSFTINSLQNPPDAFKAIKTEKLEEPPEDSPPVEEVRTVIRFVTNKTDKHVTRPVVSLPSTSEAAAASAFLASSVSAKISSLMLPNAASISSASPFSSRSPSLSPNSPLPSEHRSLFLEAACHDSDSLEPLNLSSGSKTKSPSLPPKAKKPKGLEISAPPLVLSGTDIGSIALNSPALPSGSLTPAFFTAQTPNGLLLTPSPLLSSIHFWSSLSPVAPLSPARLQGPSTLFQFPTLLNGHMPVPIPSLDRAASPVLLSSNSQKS
# Method in brief: as §1
# FEV = biological target: T7, FEV (Homo sapiens, UniProt Q99581 1-238)
# T7 sequence: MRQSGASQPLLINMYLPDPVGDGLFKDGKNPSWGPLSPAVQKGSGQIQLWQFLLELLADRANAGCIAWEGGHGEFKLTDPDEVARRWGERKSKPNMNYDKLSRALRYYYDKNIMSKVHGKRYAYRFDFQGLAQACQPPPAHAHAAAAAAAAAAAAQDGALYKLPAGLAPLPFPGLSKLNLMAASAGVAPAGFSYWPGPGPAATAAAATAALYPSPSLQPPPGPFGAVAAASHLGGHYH
# Method in brief: as §1
# ETV5 = ETV5 (Homo sapiens, UniProt P41161 1-510)
# Method in brief: as §1
# SPIC = biological target: T8, SPIC (Homo sapiens, UniProt Q8N5J4 1-248)
# T8 sequence: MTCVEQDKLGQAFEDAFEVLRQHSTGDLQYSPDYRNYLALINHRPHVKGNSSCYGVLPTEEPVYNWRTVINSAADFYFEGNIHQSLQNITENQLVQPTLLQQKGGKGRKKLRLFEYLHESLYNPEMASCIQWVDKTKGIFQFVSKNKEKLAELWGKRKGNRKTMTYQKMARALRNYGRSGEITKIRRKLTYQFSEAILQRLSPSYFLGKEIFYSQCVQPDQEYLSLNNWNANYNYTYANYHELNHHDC
# Method in brief: as §1
# ELF4 = ELF4 (Homo sapiens, UniProt Q99607 1-663)
# Method in brief: as §1
# ERF = biological target: T9, ERF (Homo sapiens, UniProt P50548 1-548)
# T9 sequence: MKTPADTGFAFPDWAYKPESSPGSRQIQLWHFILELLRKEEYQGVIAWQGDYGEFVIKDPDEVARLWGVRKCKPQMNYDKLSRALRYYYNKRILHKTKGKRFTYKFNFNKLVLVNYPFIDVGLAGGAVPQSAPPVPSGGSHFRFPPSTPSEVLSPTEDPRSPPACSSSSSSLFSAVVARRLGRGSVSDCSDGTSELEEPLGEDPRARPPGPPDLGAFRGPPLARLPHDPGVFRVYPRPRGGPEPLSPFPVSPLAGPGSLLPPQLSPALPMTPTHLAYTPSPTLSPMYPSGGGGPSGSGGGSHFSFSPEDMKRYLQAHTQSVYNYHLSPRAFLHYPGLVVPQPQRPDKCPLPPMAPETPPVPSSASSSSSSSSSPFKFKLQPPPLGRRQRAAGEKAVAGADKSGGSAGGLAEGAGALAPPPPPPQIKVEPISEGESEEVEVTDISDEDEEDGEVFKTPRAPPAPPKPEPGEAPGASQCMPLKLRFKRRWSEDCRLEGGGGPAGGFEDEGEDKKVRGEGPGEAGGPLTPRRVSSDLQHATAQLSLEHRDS
# Method in brief: as §1
# ETV3L = biological target: T10, ETV3L (Homo sapiens, UniProt Q6ZN32 1-361)
# T10 sequence: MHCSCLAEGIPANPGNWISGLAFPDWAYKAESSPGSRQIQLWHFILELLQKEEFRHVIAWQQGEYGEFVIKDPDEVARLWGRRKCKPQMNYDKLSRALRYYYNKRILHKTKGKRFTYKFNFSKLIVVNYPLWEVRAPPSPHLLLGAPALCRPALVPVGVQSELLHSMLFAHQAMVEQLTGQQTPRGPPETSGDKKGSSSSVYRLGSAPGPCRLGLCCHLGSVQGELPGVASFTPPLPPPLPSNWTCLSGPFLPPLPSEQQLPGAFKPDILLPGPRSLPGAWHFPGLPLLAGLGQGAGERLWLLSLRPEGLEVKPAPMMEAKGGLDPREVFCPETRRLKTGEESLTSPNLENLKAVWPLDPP
# Method in brief: as §1
# ETS2 = biological target: T11, ETS2 (Homo sapiens, UniProt P15036 1-469)
# T11 sequence: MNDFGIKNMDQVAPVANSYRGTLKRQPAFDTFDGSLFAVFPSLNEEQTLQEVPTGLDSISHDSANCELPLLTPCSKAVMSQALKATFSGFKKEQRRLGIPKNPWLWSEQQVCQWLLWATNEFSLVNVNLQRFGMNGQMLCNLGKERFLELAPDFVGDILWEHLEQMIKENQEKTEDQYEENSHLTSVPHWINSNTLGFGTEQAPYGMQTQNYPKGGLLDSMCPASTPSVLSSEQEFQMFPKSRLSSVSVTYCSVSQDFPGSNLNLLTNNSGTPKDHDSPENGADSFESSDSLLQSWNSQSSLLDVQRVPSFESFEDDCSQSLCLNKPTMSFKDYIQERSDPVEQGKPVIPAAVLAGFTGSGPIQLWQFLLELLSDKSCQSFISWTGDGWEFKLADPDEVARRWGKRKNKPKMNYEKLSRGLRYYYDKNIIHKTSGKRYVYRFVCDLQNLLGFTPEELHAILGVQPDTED
# Method in brief: as §1
# SPDEF = biological target: T12, SPDEF (Homo sapiens, UniProt O95238 1-335)
# T12 sequence: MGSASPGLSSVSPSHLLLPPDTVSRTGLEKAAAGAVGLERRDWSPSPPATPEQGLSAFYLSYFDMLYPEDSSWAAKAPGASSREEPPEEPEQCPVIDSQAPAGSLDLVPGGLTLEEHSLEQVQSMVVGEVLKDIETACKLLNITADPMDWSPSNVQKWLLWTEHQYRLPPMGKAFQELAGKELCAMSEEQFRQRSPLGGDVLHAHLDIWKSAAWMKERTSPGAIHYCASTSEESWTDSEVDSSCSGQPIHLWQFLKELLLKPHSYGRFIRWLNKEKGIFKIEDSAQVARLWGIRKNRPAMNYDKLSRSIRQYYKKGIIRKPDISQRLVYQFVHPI
# Method in brief: as §1
# ETV3 = biological target: T13, ETV3 (Homo sapiens, UniProt P41162-2 1-143)
# T13 sequence: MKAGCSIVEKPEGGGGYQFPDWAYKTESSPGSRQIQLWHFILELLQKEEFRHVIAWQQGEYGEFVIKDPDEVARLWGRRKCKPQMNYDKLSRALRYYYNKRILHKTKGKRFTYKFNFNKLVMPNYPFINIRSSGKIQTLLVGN
# Method in brief: as §1
# ELF1, sequence (P32519 whole entry): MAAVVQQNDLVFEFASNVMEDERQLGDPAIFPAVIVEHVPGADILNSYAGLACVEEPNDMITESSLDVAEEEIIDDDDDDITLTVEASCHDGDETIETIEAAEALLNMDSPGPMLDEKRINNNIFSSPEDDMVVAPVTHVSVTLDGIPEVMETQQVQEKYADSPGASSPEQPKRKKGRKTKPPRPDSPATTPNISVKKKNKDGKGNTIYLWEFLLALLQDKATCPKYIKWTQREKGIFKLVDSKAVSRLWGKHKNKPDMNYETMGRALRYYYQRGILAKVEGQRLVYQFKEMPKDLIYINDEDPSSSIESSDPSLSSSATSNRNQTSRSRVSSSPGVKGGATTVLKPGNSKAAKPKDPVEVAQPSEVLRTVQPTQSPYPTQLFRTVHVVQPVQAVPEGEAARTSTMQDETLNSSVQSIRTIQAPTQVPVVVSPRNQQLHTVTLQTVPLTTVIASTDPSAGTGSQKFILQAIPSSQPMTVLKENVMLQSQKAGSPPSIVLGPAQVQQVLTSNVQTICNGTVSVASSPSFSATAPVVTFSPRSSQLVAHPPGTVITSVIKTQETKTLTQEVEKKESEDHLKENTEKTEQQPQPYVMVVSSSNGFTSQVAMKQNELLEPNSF
# ELF4, sequence (Q99607 whole entry): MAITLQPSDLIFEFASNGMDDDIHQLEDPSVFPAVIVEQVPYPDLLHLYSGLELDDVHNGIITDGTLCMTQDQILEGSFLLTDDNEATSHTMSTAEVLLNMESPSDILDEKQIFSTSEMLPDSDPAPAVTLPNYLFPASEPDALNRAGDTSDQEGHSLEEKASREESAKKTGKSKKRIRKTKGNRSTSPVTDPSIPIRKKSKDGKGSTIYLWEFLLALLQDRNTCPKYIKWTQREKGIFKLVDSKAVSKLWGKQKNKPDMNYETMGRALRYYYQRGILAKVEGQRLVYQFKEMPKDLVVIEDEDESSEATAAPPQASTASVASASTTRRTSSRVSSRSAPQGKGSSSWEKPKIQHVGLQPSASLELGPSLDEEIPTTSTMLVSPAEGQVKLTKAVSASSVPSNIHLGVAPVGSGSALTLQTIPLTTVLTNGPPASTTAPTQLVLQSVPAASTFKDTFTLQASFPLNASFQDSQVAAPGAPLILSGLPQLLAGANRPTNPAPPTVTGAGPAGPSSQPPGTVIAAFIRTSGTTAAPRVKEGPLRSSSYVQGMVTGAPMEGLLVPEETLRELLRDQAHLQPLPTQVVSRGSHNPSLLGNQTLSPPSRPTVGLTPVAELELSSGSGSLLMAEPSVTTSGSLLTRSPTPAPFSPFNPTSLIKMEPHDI
# ETV5, sequence (P41161 whole entry): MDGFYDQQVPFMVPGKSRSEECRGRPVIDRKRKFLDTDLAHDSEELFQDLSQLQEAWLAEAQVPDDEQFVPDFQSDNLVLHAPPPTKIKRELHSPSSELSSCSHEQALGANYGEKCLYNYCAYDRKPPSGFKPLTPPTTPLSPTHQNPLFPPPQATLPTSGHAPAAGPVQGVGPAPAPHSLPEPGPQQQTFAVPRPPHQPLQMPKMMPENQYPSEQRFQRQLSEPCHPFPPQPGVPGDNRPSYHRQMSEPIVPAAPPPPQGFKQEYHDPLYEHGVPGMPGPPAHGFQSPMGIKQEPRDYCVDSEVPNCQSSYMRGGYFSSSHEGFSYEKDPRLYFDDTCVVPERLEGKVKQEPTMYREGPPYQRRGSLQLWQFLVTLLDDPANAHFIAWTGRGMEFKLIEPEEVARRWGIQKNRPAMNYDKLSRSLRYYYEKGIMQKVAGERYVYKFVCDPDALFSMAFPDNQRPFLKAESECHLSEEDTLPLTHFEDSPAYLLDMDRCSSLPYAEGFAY
# SPIB, sequence (Q01892 whole entry): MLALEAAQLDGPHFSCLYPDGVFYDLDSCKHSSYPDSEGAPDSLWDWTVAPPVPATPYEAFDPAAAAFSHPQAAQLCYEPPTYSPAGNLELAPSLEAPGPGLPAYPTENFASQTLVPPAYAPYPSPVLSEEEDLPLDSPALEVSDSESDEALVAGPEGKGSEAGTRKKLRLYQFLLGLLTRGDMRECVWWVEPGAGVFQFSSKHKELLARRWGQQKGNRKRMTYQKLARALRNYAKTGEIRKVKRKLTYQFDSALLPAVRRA
sequence,measurement,setting,value
GTCTTG,binding signal,FLI1,"1.02 fold enrichment (6-mer frequency, TF over GST control)"
same,binding signal,ELK1,"1.02 fold enrichment (6-mer frequency, TF over GST control)"
same,binding signal,GABPA,"1.11 fold enrichment (6-mer frequency, TF over GST control)"
same,binding signal,ERG,"1.05 fold enrichment (6-mer frequency, TF over GST control)"
same,binding signal,ELF1,"1 fold enrichment (6-mer frequency, TF over GST control)"
same,binding signal,EHF,"1.09 fold enrichment (6-mer frequency, TF over GST control)"
same,binding signal,SPI1,"1.01 fold enrichment (6-mer frequency, TF over GST control)"
same,binding signal,SPIB,"1.04 fold enrichment (6-mer frequency, TF over GST control)"
same,binding signal,ELK3,"1.17 fold enrichment (6-mer frequency, TF over GST control)"
same,binding signal,FEV,"1.01 fold enrichment (6-mer frequency, TF over GST control)"
same,binding signal,ETV5,"1.01 fold enrichment (6-mer frequency, TF over GST control)"
same,binding signal,SPIC,"1.11 fold enrichment (6-mer frequency, TF over GST control)"
same,binding signal,ELF4,"1.06 fold enrichment (6-mer frequency, TF over GST control)"
same,binding signal,ERF,"1.15 fold enrichment (6-mer frequency, TF over GST control)"
same,binding signal,ETV3L,"1.04 fold enrichment (6-mer frequency, TF over GST control)"
same,binding signal,ETS2,"1 fold enrichment (6-mer frequency, TF over GST control)"
same,binding signal,SPDEF,"1.05 fold enrichment (6-mer frequency, TF over GST control)"
same,binding signal,ETV3,"1 fold enrichment (6-mer frequency, TF over GST control)"

# From paper PMC7862700, “An all-to-all approach to the identification of sequence-specific readers for epigenetic DNA modifications on cytosine”
